Bioassay records from PubChem.
KCNQ2 inh: blocks the rat KCNQ2 potassium channel | B-score at 10 µM | AID 2156 | 310,000 compounds, 1.1% hits | O88943 | CHO-K1 KCNQ2, FluxOR thallium flux, 20 min; stronger effect = lower value;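 active = fluorescence ratio B-score at most minus 3 library SDs, with starting brightness B-score within 2 library SDs, cut at about -5.5 in these data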
KCNQ2 enhance: potentiators of rat KCNQ2 potassium channel. 310,000 compounds, 0.54% hits. CHO-K1 KCNQ2, FluxOR thallium flux fluorescence; stronger effect = higher value. O88943. B-score at 10 µM. AID 2239;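 active = fluorescence ratio B-score at least 3 SD of library B-scores, with initial fluorescence B-score within 3 of them, cut at about 5.3 in these data; same plate scores as AID 2156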;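 also: B-score of peak minus minimum over baseline fluorescence ratio after K+ and Tl+ stimulus; positive B-score means potentiation of KCNQ2 with more thallium influx and brighter signal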
KCNQ2 inh conf: confirmation of rat KCNQ2 potassium channel inhibitors | shares compounds with KCNQ2 inh | KCNQ2-expressing cells, thallium flux, inhibition; stronger effect = lower value | activity change, negative = inhibition, % at 10 µM | 1,000 compounds, 57% hits;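 also: 0% = vehicle wells and values are ratio percent relative to vehicle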
KCNQ1 spec: human KCNQ1 activity in KCNQ2 inhibitor specificity screen; shares compounds with KCNQ2 inh; 1,000 compounds, 15% hits; KCNQ1-expressing cells, FluxOR thallium flux fluorescence; stronger effect = lower value; activity change, negative = inhibition, % at 10 µM;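 active = activity change at least 3 SD of negative controls below their mean in both duplicate wells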;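 also: CHO cells stably transfected with KCNQ1 and depolarized by potassium stimulus; peak minus minimum fluorescence over baseline after thallium addition; 0% = vehicle negative control and -100% = blank without thallium stimulus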
CHO parental ctr: counter-screen for KCNQ2 inhibitors: effect in parental CHO cells; shares compounds with KCNQ2 inh; 1,000 compounds, 14% hits; AID 493029; thallium flux counter-screen; stronger effect = lower value; activity change, % at 10 µM;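 also: 0% = vehicle negative controls with stimulus buffer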
KCNQ2 inh confirm: blocks rat KCNQ2 current in automated patch clamp. calls only at 10 µM. KCNQ2-expressing cells. 550 compounds, 49% hits. shares compounds with KCNQ2 inh. AID 588531
An asterisk follows results filed as active; i = inactive; . = no result given; + = active, no number. Sampled rows, rich in hits. Any-hit rate of the full collection: about 1.6%. Unless noted, no rule for the calls is given here.

SMILES | KCNQ2 inh | KCNQ2 enhance | KCNQ2 inh conf | KCNQ1 spec | CHO parental ctr | others
O=C(NCC1CC1)c1cc(-c2ccccc2)nn1CC1CC(c2cccc([N+](=O)[O-])c2)=NO1 (stereo unspecified) | i | . | . | . | .
CN1CCN(S(=O)(=O)c2ccc3c(c2)oc(=O)n3C)CC1 | i | . | . | . | .
CCOc1ccc(OCCC(=O)OCC(=O)Nc2ccc(N3CCOCC3)cc2)cc1 | i | 0.66 | . | . | .
CCOC(=O)c1c(NC(=O)COC(=O)CNC(=O)c2ccc(Cl)cc2Cl)sc(C(=O)N(C)C)c1C | i | . | . | . | .
COc1ccc(OCCC(=O)OCC(=O)Nc2ccc(S(=O)(=O)N3CCOCC3)cc2)cc1 | i | 0.1 | . | . | .
Cc1cc(C(=O)Nc2ccccc2Cl)c2ccccc2n1 | -6.9* | -6.9 | -31%* | i | i | KCNQ2 inh confirm=+
Cc1nc(Nc2ccc3c(c2)OCCO3)c2oc3ccccc3c2n1 | -8.1* | -8.1 | -32%* | -28%* | i | KCNQ2 inh confirm=i
CCN(CC)CC(=O)Nc1sc(C)cc1C(=O)c1ccc(C)cc1 | -6.7* | -6.7 | -23%* | i | i | KCNQ2 inh confirm=i
Cc1onc(-c2ccccc2)c1C(=O)NC(=S)Nc1sc2c(c1C#N)CCCC2 | i | 2.6 | . | . | .
COc1cc(/C=N/NC(=S)NCCN2CCOCC2)ccc1O | i | . | . | . | .
COc1cc(C2/C(=C(\O)c3ccc4c(c3)OCCO4)C(=O)C(=O)N2Cc2ccco2)cc(OC)c1OC (stereo unspecified) | i | 1.1 | . | . | .
Fc1ccc(-c2csc(N3CCC(c4ccccc4)C3)n2)cc1 (stereo unspecified) | -9.5* | -9.5 | i | i | i
COc1ccc(-n2ncc3c2CC(C)(C)CC3NC(=O)C2=CC(=O)CC(C)(C)O2)cc1 (stereo unspecified) | i | . | . | . | .
CC(=O)Nc1ccc(NC(=O)c2ccccc2N(C)S(=O)(=O)c2ccc(C)cc2)cc1 | i | 0.02 | . | . | .
Clc1ccc(SCc2nc3ccccc3[nH]2)cc1 | i | . | . | . | .
COc1ccccc1N1CCN(c2nc(C)nc3c2oc2ccccc23)CC1 | -6.9* | -6.9 | i | i | i
CCN(CC(=O)Nc1ccc(NC(C)=O)cc1)C(=O)CCCSc1nc2ccccc2[nH]1 | i | . | . | . | .
N#Cc1cc(-c2ccccc2)cnc1Sc1ccc(Cl)cc1 | -6.8* | -6.8 | i | i | i
O=C(NCC(=O)N1CCCC(C(F)(F)F)C1)c1ccc2ccccc2c1 (stereo unspecified) | -6.9* | -6.9 | i | i | i
COc1ccc(NC(=O)CSc2nnnn2C2CC3C=CC2C3)cc1 (stereo unspecified) | i | . | . | . | .
Cc1nc(SCC(=O)NNC(=O)c2cccs2)[nH]c(=O)c1C | i | 1.1 | . | . | .
CC1(C)OC(=O)N(c2ccccc2)C12C=Cc1cc(Br)ccc1O2 (stereo unspecified) | i | . | . | . | .
CCN(CC)S(=O)(=O)c1cc(OC)ccc1N=Nc1ccc(O)c2ncccc12 | i | 2 | . | . | .
O=C(NCC(c1ccco1)N1CCc2ccccc2C1)c1ccc(Br)cc1 (stereo unspecified) | -9.7* | -9.7 | -37%* | i | i | KCNQ2 inh confirm=+
COc1ccc(C(OCC(O)CNCCc2ccc(S(N)(=O)=O)cc2)c2ccc(OC)cc2)cc1 (stereo unspecified) | i | 0.06 | . | . | .
SMILES | KCNQ2 inh | KCNQ2 enhance | KCNQ2 inh conf | KCNQ1 spec | CHO parental ctr | others
Cc1ccc2c(C)c(C(=O)N(C)Cc3nccn3C)oc2c1C | -7.6* | -7.6 | i | i | i
CCC(C)NC(=O)c1cn(CC)c2ccc(S(=O)(=O)N3CCCCCC3)cc2c1=O (stereo unspecified) | i | . | . | . | .
O=C(/C=C/c1ccccc1Cl)N(c1ccccn1)C1CCCCC1 | -7.4* | -7.4 | i | i | i
Cc1ccc(C(=O)NNC(=O)c2ccc(NC(=O)C(C)(C)C)cc2)cc1 | i | 1.2 | . | . | .
C=CCSC1=C(C#N)C(c2ccccc2)CC(=O)N1 (stereo unspecified) | i | 0.71 | . | . | .
CCN(c1ccccc1)c1nc(C#N)nc(N(CC)c2ccccc2)n1 | -6.7* | -6.7 | -30%* | i | i | KCNQ2 inh confirm=i
COc1ccc2c(C)cc(SCc3c(C)noc3C)nc2c1 | -10* | -10 | i | i | i
CCN1CCN(Cc2nnc(-c3ccc(C)cc3)o2)CC1 | i | . | . | . | .
CC1=NN(C(=O)COc2ccccc2C)C(O)(c2ccc(Cl)cc2)C1 (stereo unspecified) | -8.1* | -8.1 | -24%* | i | i | KCNQ2 inh confirm=+
CC(C)(C)NC(=S)N/N=C/c1cccnc1 | i | 0.2 | . | . | .
CCc1ccc(-c2cn3c(n2)SCC3)cc1 | i | . | . | . | .
Cc1ccc(-c2cc(C(=O)N3CC(C)OC(C)C3)c3ccccc3n2)o1 (stereo unspecified) | -11* | -11 | -33%* | i | i | KCNQ2 inh confirm=+
